Test results taken from PubChem BioAssay (EPA / NIEHS).
Active and inactive are the calls of the source. How the source made its calls: active means hit-call score of the fitted dose curve at least 0.9, where 1 is the maximum; inactive means score below 0.9.

Assays:
[1] = ATG_E_Box_CIS: Attagene CIS-FACTORIAL HepG2 Assay for human Enhancer Box (E-box) (AID 2282936); details: HepG2 E-box cis-reporter transcription, actives raise or lower the signal
Procedure, shortened: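 Measured 24 h post-dosing in HepG2 cells transfected with multiple cis-regulated reporter units, signal being reporter mRNA induction detected by fluorescent RT-PCR with capillary electrophoresis; gain or loss fitted against DMSO.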

[2] = ATG_M_61_CIS: Attagene CIS-FACTORIAL HepG2 Assay for M61 Transcription Factor (Internal Marker) (AID 2282937); details: HepG2 Attagene CIS-FACTORIAL M61 internal marker reporter; actives raise or lower the signal
Procedure, shortened: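 Background-control endpoint: HepG2 cells with cis-regulated reporter constructs, 24 h exposure, reporter mRNA detected via fluorescent primer extension and capillary electrophoresis; values from bidirectional fitting with DMSO baseline.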

[3] = ATG_EGR_CIS: Attagene CIS-FACTORIAL HepG2 Assay for human Early Growth Response 1 (EGR1) (AID 2282938); details: HepG2 Attagene CIS-FACTORIAL EGR reporter mRNA; actives raise or lower the signal
Procedure, shortened: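 Endpoint derived by bidirectional fitting versus DMSO vehicle. Method: cis-promoter reporter units transfected into HepG2, 24 h dosing, RNA isolation, RT-PCR with 6-FAM primer extension and HpaI digestion, then capillary electrophoresis fluorescence detection.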

[4] = ATG_M_19_CIS: Attagene CIS-FACTORIAL HepG2 Assay for M19 Transcription Factor (Internal Marker) (AID 2282939); details: HepG2 Attagene CIS-FACTORIAL M19 internal marker reporter; actives raise or lower the signal
Procedure, shortened: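 Following a 24 h exposure, RNA from transfected HepG2 cells was reverse-transcribed, PCR-amplified with reporter-specific primers, end-labelled with 6-FAM and HpaI-digested before capillary separation. Values represent gain or loss versus DMSO.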

[5] = ATG_ERE_CIS: Attagene CIS-FACTORIAL HepG2 Assay for Estrogen Response Element (ERE) (AID 2282940); details: HepG2 ERE cis-reporter, Attagene RNA transcript; actives raise or lower the signal
Procedure, shortened: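 HepG2, transient cis-reporter units, 24 h exposure. RNA isolated, oligo(dT) RT, reporter-specific PCR, FAM extension, HpaI cut, CE detection. Gain/loss-of-signal vs DMSO.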

[6] = ATG_Ets_CIS: Attagene CIS-FACTORIAL HepG2 Assay for human Erythroblast Transformation Specific (ETS) (AID 2282941); details: HepG2 ETS cis-reporter transcription, actives raise or lower the signal
Procedure, shortened: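 Bidirectional fit versus DMSO of reporter mRNA signal, detected by RT-PCR and capillary electrophoresis in HepG2 cells transiently transfected with cis-element reporters and dosed 24 h.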

[7] = molecular target: Hepatocyte nuclear factor 3-beta (Homo sapiens) (UniProt Q9Y261); experiment: ATG_FoxA2_CIS: Attagene CIS-FACTORIAL HepG2 Assay for human Forkhead box A2 (FOXA2) (AID 2282942); details: HepG2 cis-reporter transcription factor activity, 24 h; actives raise or lower the signal
Hepatocyte nuclear factor 3-beta (Homo sapiens), sequence (Q9Y261 whole entry, looked up): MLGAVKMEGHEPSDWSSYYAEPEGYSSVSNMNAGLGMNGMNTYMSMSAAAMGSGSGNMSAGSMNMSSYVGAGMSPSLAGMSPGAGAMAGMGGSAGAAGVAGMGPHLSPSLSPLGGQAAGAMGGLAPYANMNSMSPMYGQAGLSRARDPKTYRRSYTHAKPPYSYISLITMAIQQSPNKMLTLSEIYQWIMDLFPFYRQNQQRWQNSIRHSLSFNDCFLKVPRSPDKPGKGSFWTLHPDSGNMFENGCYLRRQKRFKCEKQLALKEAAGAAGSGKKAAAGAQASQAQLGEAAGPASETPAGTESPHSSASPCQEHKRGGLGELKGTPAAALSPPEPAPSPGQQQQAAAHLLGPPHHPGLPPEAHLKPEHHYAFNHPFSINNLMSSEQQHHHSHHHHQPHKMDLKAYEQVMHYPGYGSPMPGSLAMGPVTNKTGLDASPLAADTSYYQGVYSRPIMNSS
Procedure, shortened: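 Measured: reporter mRNA induction or loss in HepG2 transiently carrying multiple cis-regulated reporter units, 24 h after dosing. Quantified by RT-PCR plus capillary electrophoresis, normalised to DMSO.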

[8] = ATG_FoxO_CIS: Attagene CIS-FACTORIAL HepG2 Assay for human Forkhead box O (FoxO) (AID 2282943); details: HepG2 Attagene cis-reporter, FoxO element, mRNA; actives raise or lower the signal
Procedure, shortened: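 Values reflect reporter mRNA induction or loss in HepG2 cells 24 h post-dosing, fitted bidirectionally with DMSO as negative control and baseline. Detection used RT-PCR and fluorescence capillary electrophoresis.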

[9] = ATG_GATA_CIS: Attagene CIS-FACTORIAL HepG2 Assay for human GATA Binding Protein (AID 2282944); details: HepG2 GATA cis-element reporter, Attagene multiplex mRNA; actives raise or lower the signal
Procedure, shortened: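 DMSO serves as negative control and baseline for bidirectional fitting of reporter mRNA changes. HepG2 cells bearing transiently transfected cis-promoter reporters were exposed 24 h; transcripts detected via RT-PCR and capillary electrophoresis.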

[10] = ATG_GLI_CIS: Attagene CIS-FACTORIAL HepG2 Assay for human Zinc Finger Protein GLI1 (AID 2282945); details: HepG2, Attagene cis-factorial reporter mRNA, GLI element; actives raise or lower the signal
Procedure, shortened: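 HepG2 cells transiently transfected with cis-promoter multiplexed reporter units report endogenous transcription factor activity. After 24 h chemical exposure, reporter mRNA was quantified by RT-PCR, 6-FAM labelling, HpaI digestion and capillary electrophoresis, with bidirectional fitting against DMSO.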

[11] = ATG_GRE_CIS: Attagene CIS-FACTORIAL HepG2 Assay for human Glucocorticoid Response Elements (GRE) (AID 2282947); details: HepG2 GRE cis-reporter, Attagene multiplex mRNA; actives raise or lower the signal
Procedure, shortened: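 HepG2, transient cis-reporter transfection, 24 h. Reporter mRNA: RT-PCR then CE, fluorescence. Fit both directions vs DMSO.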

[12] = ATG_ISRE_CIS: Attagene CIS-FACTORIAL HepG2 Assay for human Interferon Regulatory Factor 1 (IRF1) binding to an Interferon-Stimulated Response Element (ISRE) (AID 2282948); details: HepG2 ISRE cis-reporter (Attagene), mRNA transcription readout; actives raise or lower the signal
Procedure, shortened: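 Uses HepG2 liver cells transfected with cis-regulated reporters and measures mRNA 24 h post-dosing through RT-PCR, primer-extension labelling and capillary electrophoresis, with DMSO as negative control.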

[13] = ATG_M_32_CIS: Attagene CIS-FACTORIAL HepG2 Assay for M32 Transcription Factor (Internal Marker) (AID 2282949); details: HepG2 Attagene cis-factorial M32 reporter, mRNA; actives raise or lower the signal;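 further: background control marker of the multiplexed CIS panel rather than a real target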
Procedure, shortened: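 Transient MRTU transfection of HepG2; 24 h compound treatment; TriZol RNA, oligo(dT) RT, reporter PCR, 6-FAM primer extension, HpaI cut, CE. Gain/loss of signal vs DMSO.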

[14] = ATG_M_06_CIS: Attagene CIS-FACTORIAL HepG2 Assay for M06 Transcription Factor (Internal Marker) (AID 2282950); details: HepG2 Attagene CIS-FACTORIAL M06 internal marker reporter; actives raise or lower the signal
Procedure, shortened: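 Fluorescence-labelled RT-PCR products from cis-promoter reporter units, cut with HpaI and resolved by capillary electrophoresis, give the signal. Cells are human HepG2, dosed for 24 h. Serves as background control, fitted relative to DMSO.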

[15] = molecular target: Hypoxia-inducible factor 1-alpha (Homo sapiens) (UniProt Q16665); experiment: ATG_HIF1a_CIS: Attagene CIS-FACTORIAL HepG2 Assay for human Hypoxia Inducible Factor 1 (HIF1A) (AID 2282951); details: HepG2 Attagene cis-factorial HIF1a reporter transcription; actives raise or lower the signal
Hypoxia-inducible factor 1-alpha (Homo sapiens), sequence (Q16665 whole entry, looked up): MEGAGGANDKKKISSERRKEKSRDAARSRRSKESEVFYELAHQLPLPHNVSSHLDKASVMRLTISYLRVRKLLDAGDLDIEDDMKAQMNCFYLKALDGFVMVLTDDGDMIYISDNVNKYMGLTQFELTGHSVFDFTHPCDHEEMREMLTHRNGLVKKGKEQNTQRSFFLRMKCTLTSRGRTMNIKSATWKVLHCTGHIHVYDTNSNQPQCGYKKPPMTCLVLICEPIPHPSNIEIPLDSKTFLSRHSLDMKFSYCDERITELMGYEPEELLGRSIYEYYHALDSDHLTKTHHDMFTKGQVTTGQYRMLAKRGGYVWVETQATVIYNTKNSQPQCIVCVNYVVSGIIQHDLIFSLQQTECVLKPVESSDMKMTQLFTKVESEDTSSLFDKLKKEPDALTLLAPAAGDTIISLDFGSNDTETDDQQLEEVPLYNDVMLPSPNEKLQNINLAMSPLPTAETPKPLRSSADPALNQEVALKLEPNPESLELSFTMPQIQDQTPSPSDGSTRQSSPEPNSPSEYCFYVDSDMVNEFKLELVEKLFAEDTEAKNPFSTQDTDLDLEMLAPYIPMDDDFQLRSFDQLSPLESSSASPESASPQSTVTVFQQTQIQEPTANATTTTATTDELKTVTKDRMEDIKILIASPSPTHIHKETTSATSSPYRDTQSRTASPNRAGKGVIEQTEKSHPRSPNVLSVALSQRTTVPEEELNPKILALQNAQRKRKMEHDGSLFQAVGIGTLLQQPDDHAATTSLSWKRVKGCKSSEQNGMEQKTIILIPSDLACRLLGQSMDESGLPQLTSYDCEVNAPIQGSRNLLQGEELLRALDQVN
Procedure, shortened: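 Dosed 24 h, transfected HepG2 cells yielded total RNA whose reporter transcripts were RT-PCR-amplified and sized by capillary electrophoresis using fluorescent labelling; DMSO defined baseline, with gain and loss of signal both fitted.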

[16] = molecular target: Heat shock factor protein 1 (Homo sapiens) (UniProt Q00613); experiment: ATG_HSE_CIS: Attagene CIS-FACTORIAL HepG2 Assay for human Heat Shock Transcription Factor 1 (HSE) (AID 2282953); details: HepG2 HSE cis-reporter, Attagene RNA transcription; actives raise or lower the signal
Heat shock factor protein 1 (Homo sapiens), sequence (Q00613 whole entry, looked up): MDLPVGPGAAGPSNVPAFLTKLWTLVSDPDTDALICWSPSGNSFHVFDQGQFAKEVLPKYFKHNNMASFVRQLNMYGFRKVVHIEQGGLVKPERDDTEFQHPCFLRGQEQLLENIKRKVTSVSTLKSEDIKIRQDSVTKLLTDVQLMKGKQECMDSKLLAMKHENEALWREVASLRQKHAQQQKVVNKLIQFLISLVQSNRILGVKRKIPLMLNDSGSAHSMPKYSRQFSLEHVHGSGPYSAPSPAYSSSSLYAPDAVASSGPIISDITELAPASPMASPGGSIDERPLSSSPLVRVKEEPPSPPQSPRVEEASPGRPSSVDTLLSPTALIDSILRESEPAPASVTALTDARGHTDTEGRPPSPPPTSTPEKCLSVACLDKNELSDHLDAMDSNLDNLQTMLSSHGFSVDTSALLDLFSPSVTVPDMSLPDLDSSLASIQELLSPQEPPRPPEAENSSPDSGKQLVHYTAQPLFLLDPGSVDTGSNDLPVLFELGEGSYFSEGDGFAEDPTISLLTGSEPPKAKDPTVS
Procedure, shortened: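 After a 24 h incubation with test chemical, transfected HepG2 cells were harvested for RNA; reporter transcripts were measured by RT-PCR and capillary electrophoresis. Values reflect gain or loss of signal relative to DMSO.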

[17] = ATG_MRE_CIS: Attagene CIS-FACTORIAL HepG2 Assay for human Metal Responsive Element (MRE) (AID 2282954); details: HepG2 MRE cis-reporter transcription, Attagene multiplex; actives raise or lower the signal
Procedure, shortened: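 Readout: capillary electrophoresis of 6-FAM-labelled, HpaI-digested RT-PCR reporter products. System: HepG2 cells carrying transient multiplexed cis reporters, dosed 24 h. Analysis: bidirectional fit, DMSO baseline.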

[18] = molecular target: Bile acid receptor (Homo sapiens) (UniProt Q96RI1); experiment: ATG_IR1_CIS: Attagene CIS-FACTORIAL HepG2 Assay for human Nuclear Receptor Subfamily 1 Group H Member 4 (NR1H4), IR1 submotif (AID 2282946); details: IR1 reporter transcription, actives raise or lower the signal
Bile acid receptor (Homo sapiens), sequence (Q96RI1 whole entry, looked up): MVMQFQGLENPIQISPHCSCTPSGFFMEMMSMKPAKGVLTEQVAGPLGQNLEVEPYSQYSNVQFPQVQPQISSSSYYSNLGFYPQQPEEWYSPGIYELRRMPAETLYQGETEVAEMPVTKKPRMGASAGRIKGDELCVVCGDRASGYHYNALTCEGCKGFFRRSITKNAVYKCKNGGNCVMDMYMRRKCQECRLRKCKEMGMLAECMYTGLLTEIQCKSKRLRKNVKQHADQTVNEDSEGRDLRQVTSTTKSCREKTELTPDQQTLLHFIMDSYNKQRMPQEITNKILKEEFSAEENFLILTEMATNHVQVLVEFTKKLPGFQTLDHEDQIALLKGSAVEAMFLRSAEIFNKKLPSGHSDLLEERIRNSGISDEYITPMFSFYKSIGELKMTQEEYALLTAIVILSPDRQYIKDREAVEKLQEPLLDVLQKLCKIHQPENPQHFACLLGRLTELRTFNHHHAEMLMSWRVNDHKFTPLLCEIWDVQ
Procedure, shortened: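 Readout: reporter transcript levels by RT-PCR with fluorescent capillary electrophoresis, from HepG2 cells transiently transfected with multiplexed cis-regulated reporters and dosed 24 h. Gain- or loss-of-signal fitted versus DMSO negative control.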

[19] = molecular target: Hepatocyte nuclear factor 6 (Homo sapiens) (UniProt Q9UBC0); experiment: ATG_HNF6_CIS: Attagene CIS-FACTORIAL HepG2 Assay for human Hepatocyte Nuclear Factor 6 (HNF6) (AID 2282952); details: HepG2 Attagene cis-factorial HNF6 reporter transcription; actives raise or lower the signal
Hepatocyte nuclear factor 6 (Homo sapiens), sequence (Q9UBC0 whole entry, looked up, the tested form may be a part): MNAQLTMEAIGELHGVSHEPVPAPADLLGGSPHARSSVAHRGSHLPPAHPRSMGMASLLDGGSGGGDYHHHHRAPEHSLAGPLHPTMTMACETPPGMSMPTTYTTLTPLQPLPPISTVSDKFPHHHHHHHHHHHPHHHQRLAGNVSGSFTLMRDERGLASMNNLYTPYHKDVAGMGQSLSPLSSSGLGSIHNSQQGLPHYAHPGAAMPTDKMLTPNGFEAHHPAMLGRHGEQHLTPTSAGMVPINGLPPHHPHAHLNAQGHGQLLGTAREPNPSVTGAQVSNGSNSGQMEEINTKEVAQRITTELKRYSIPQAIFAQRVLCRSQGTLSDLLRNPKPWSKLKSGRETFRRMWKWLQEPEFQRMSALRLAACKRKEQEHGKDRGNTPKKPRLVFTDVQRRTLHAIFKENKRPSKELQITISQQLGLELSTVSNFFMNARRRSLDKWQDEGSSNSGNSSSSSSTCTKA
Procedure, shortened: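 First, HepG2 cells were transfected with the multiplexed cis reporter library and dosed with chemical for 24 h. Next, RNA was reverse-transcribed, PCR-amplified and fluorescently labelled. Finally, HpaI-digested fragments were read by capillary electrophoresis.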

Measured: AC50

Cc1cccc(C(C)(C)C)c1O
not listed: [18] | [19]
inactive: all other assays above

CCCCCC(=O)OCC
not listed: [2] | [17] | [19]
inactive: all other assays above

CCCCC/C=C\C/C=C\CCCCCCCC(=O)O
active: [3] 72.5 µM | [18] 76.3 µM | [15] 26.6 µM | [16] 150 µM | [17] 149 µM
not listed: [11]
inactive: all other assays above

C=C(C)C(=O)OCCCCCCCCCCCC
not listed: [2] | [11] | [18]
inactive: all other assays above

CCCCCCCCCCCCCc1ccccc1
not listed: [10]
inactive: all other assays above

CCCCCCCCCCCC(=O)OCC
not listed: [8] | [17] | [18]
inactive: all other assays above

CCCCCCCCCCCC(=O)N(C)CC(=O)O
active: [5] 14.3 µM
not listed: [18] | [19]
inactive: all other assays above

O=C1c2ccccc2C(=O)c2cc(S(=O)(=O)O)ccc21
not listed: [11] | [18]
inactive: all other assays above

C/C=C/C=C/CCCCCCCO
active: [3] 100 µM | [10] 168 µM | [18] 172 µM | [16] 168 µM | [17] 121 µM
not listed: [8] | [11]
inactive: all other assays above

CCC(=O)C1CC(C(C)C)CC=C1C (stereo not drawn)
not listed: [2] | [17] | [18]
inactive: all other assays above
